# Sm TGR inh – S. mansoni TGR enzyme inhibition; Q962Y6; purified TGR, DTNB reduction, TNB absorbance 405 nm; Potency, µM (doses to about 114 µM), for the others: top-dose activity change, negative = inhibition, usual class: inhibitors; hit rate 3% among 360,000; AID 485364; note: potency is the fitted concentration of half-maximal effect; nearly all actives have a fitted effect of over 60% in size
#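 Kinetic colorimetric format: TGR-catalysed, NADPH-driven DTNB reduction monitored via TNB absorbance. Enzyme dispensed at 20 nM; compound exposure 15 min at room temperature before reaction start.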
# HCMV antiviral – inhibitors of human cytomegalovirus | hit rate 4.5% among 410,000 | activity change, negative = inhibition, % at 57.5 µM | HFF cells, HCMV-luciferase reporter, 72 h; stronger effect = lower value; in the data active = activity change below about -60%; inconclusive = no clear call, values can overlap the other calls; inactive = above about -39%
#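 Inhibition of viral replication was scored as loss of reporter luminescence in HFFs infected with HCMV-luciferase (MOI 1 PFU/cell) for 72 h; compounds tested at 2 doses, normalized to buffer and Salinomycin controls.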
# Pf growth 96h – inhibits malaria parasite growth, 96 h; Potency, µM (highest dose often 28.7 µM), for the others: top-dose activity change, negative = inhibition, usual class: inhibitors; P. falciparum luciferase reporter growth, 96 h; hit rate 6.9% among 320,000; note: potency is the fitted concentration of half-maximal effect
#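 Parasite growth measured via integrated firefly luciferase reporter in P. falciparum. Infected erythrocytes at 2% hematocrit, 0.05% parasitemia final were treated 96 hours at 37 C under 5% CO2, and luminescence was read.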
# FBPA Giardia inh – blocks Giardia fructose-bisphosphate aldolase activity | A8B2U2 | purified Giardia FBPA | Potency, µM (titrated, usually from 59.6 µM), without a hit: at the top dose activity, negative = inhibition, hits mostly inhibitors | hit rate 0.71% among 290,000; note: potency is the fitted concentration of half-maximal effect; nearly all actives have a fitted effect of over 55% in size
# Target sequence (A8B2U2 whole entry, looked up): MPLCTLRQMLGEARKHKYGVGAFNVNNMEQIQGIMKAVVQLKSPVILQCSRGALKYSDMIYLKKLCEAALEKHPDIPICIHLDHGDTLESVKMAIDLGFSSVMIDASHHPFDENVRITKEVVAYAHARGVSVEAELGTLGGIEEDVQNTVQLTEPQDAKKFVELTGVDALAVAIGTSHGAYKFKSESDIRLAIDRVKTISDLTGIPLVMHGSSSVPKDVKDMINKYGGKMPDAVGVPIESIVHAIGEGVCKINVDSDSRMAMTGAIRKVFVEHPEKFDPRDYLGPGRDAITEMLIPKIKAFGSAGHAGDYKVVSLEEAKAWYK
#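 Giardia FBPA (40 nM reagent) was preincubated 10 min at RT with compound (up to 57.5 uM final), then substrate plus GAPDH/TPI/NAD/arsenate coupling system with diaphorase/resazurin was added; resorufin fluorescence (525/598 nm) was read after 20 min.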
# Pf growth 48h – P. falciparum growth inhibition at 48 hours (one generation); hit rate 5.9% among 310,000; Potency, µM (top dose mostly 28.7 µM), inactives show top-dose activity change, negative = inhibition, most hits filed as inhibitors; P. falciparum luciferase growth in erythrocytes, 48 h; AID 504832; note: potency is the fitted concentration of half-maximal effect
#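 Cell-based growth assay: transgenic P. falciparum expressing firefly luciferase, cultured in red cells within RPMI 1640 containing 0.5% w/v Albumax, 24 mM bicarbonate and gentamycin. A drop in luciferase activity indicates inhibition.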
# * = called active by the depositor; i = inactive; u = inconclusive; x = no result shown; [ ] = remark or other dose. Compounds with a hit are over-represented: about 14% of the library has one in this group of screens. Unless noted, calls come from the whole dose curve; as a rule, active = well fitted curve in the direction sought with a large enough effect; inconclusive = small, poorly fitted or top-dose-only effect, or another doubt; inactive = no such curve, though single readings can be large; an effect the other way counts as inactive or inconclusive. % is set by controls: 0 for no effect and ±100 for the full control effect.
SMILES,Sm TGR inh,HCMV antiviral,Pf growth 96h,FBPA Giardia inh,Pf growth 48h
COc1cc(/C=C/C(=O)OCN2C(=O)c3ccccc3C2=O)ccc1OC(F)F,-16%,33,9%,x,13%
CC(=O)c1cc(F)c(N2CCN(C(=O)C(C)(C)C)CC2)cc1C,u,17,u,0%,x
CCOc1ccc(C(C)(C)C)cc1S(=O)(=O)N1CC(C)OC(C)C1 (centres undefined),0%,-18,x,-1%,12µM*
O=C(O)CCC(=O)N1N=C(c2ccc(Br)cc2)CC1c1cccc(Br)c1 (centres undefined),2%,-15,354%,7%,6.6µM*
N#C[C@H](Cc1ccc(O)cc1)c1ccc(O)cc1,x,x,x,16%,x
COc1ccc(S(=O)(=O)N2CCCOC2CNC(=O)C(=O)NCc2ccccc2F)cc1C (centres undefined),-9%,-37,u,x,-19%
Cc1cccc(-n2c(-c3ccco3)nc3c(cnn3-c3ccc(F)cc3)c2=O)c1,3%,-65*,x,x,x
CCCOc1ccc(N2C(=O)C3ON(c4ccccc4)C(CCC)C3C2=O)cc1 (centres undefined),22µM*,u,30%,0%,x
COc1cc(-c2nc(S(=O)(=O)c3ccc(C)cc3)c(N(C)C)o2)cc(OC)c1OC,18µM*,86,0%,-18%,-16%
Cc1ccc(NS(=O)(=O)c2cc(Br)cnc2N)c(Cl)c1,-1%,-15,-12%,0%,2%
Nc1nc(Cl)cc(N2CCC(c3cc(-c4ccc(Cl)cc4Cl)n[nH]3)CC2)n1,-8%,-100*,u,-19%,u
Cc1nnc(-c2ccc(N3CCOCC3)c([N+](=O)[O-])c2)o1,-5%,x,-9%,x,-1%
O=C(Nc1nc2c(F)cccc2s1)c1ccc(S(=O)(=O)N2CCOCC2)cc1,1%,30,x,x,x
CC1CCN(S(=O)(=O)c2ccc(NC(=O)CN3CCCC(C)C3)cc2)CC1 (centres undefined),-3%,-12,12µM*,0%,x
Cc1ccc(C)c(NC(=O)CN2C(=O)c3cccc4cccc2c34)c1,-2%,-3,x,x,x
CC(=O)N1c2ccc(S(=O)(=O)N3CCC(C(=O)N4CCN(c5ccccc5F)CC4)CC3)cc2CC1C (centres undefined),-1%,-26,u,x,u
O=C(CCCC(=O)N(c1ccc2c(c1)OCCO2)C(C(=O)NC1CCCCC1)c1ccc(F)cc1)Nc1ccccn1 (centres undefined),-20%,-68*,10µM*,-4%,u
O[C@@](CCN1CCCCC1)(c1ccccc1)C1CCCCC1,x,x,x,-6%[21.7 µM],x
COc1ccccc1-c1cc(C(=O)N/N=C/c2sccc2C)c2ccccc2n1,10%,u,1.9µM*,-3%,1.9µM*
COc1cc(CNC(C)C23CC4CC(CC(C4)C2)C3)ccc1OCC(=O)NC(C)(C)C (centres undefined),1%,u,-1%,-10%,10µM*
O=C(c1cc2ccccn2n1)N1CCN(c2cccc(C(F)(F)F)c2)CC1,67%,-68*,9.3µM*,0%,5%
CC(C)=CCC/C(C)=C\COc1c2ccoc2cc2oc(=O)ccc12,x,x,x,2%,x
CC(C)(C)n1nnnc1C(CCc1ccccc1)N1CCC(n2c(=O)[nH]c3ccccc32)CC1 (centres undefined),x,-99*,x,x,x
CC1CCCCN1C(=O)CN1C(=O)c2ccccc2S1(=O)=O (centres undefined),2%,-9,57%,x,26%
O=c1cc(N2CCCCC2)c(-c2ccccc2)nn1Cc1c(Cl)cccc1Cl,-10%,u,10µM*,11%,u
SMILES,Sm TGR inh,HCMV antiviral,Pf growth 96h,FBPA Giardia inh,Pf growth 48h
Cc1ccc(CNC(=O)c2ccc(N3CCC4(CC3)CC(c3cccc(Br)c3)=NO4)c([N+](=O)[O-])c2)cc1,5%,7,u,x,u
COc1ccc(C2=Nn3c(nnc3-c3cc(OC)ccc3OC)SC2)c(OC)c1,x,x,x,-2%,x
O=C(Cc1ccccc1)Nc1ccccc1C(=O)NCC1CCCO1 (centres undefined),6%,x,13µM*,x,-8%
Cc1cccc(OCCn2c(=S)[nH]c3ccccc32)c1,-1%,43,13µM*,-2%,u
O=C(CSc1ncn[nH]1)NCCc1ccc(Cl)cc1Cl,5%,-24,10%,x,20%
CCCc1cc(=O)oc2cc(C)cc(OC(C)C(=O)NCCCN3CCOCC3)c12 (centres undefined),-1%,-6,u,2%,u
COc1ccc(CNc2nc(S(=O)(=O)c3ccccc3)c(Cl)s2)cc1OC,-3%,-95*,u,-5%,-13%
C=CCNC(=S)Nc1cc(C)ccn1,-7%,-83*,4%,-9%,u
COc1cccc2[nH]c3c(N4CCc5ccccc5C4)ncnc3c12,-17%,x,u,-1%,u
COC(=O)c1ccc(C)c(NS(=O)(=O)c2ccc(OC)cc2)c1,-25%,-91*,u,1%,x
Cc1ccc(OCCCC(=O)Nc2cc(S(=O)(=O)N3CCOCC3)ccc2N2CCOCC2)cc1,-9%,-10,-30%,x,10µM*
Cc1ccc(S(=O)(=O)N(CCCN2CCCC2=O)Cc2cc3c(C)ccc(C)c3[nH]c2=O)cc1,-1%,-64*,u,x,u
COc1cccc(CN(C)C(=O)C(CCSC)NS(=O)(=O)c2ccc3c(c2)OCCO3)c1OC (centres undefined),9%,-20,u,x,12µM*
O=C(Nc1ccc2[nH]ncc2c1)c1ccccc1Cl,6%,32,u,-8%,130%
C#CCOCCOCCOCCNc1nc(N2CCN(C(=O)[C@H](CCCCN)n3cc(CC(C)O)nn3)CC2)nc(N2CCN(C(=O)[C@H](Cc3ccc(O)cc3)n3cc(CCO)nn3)CC2)n1 (some centres undefined),x,-15,x,x,x
CC(=O)c1cc2c(cc1NC(=O)CCn1cccc1)OCO2,35µM*,1,u,-5%,-18%
CC[C@H](C)[C@H](NC(=O)[C@H](Cc1cnc[nH]1)NC(=O)[C@@H](NC(=O)[C@H](CCCNC(=N)N)NC(=O)[C@H](CCCCN)NC(=O)[C@H](CCCNC(=N)N)NC(=O)[C@H](CCCCN)NC(=O)[C@@H](N)CC(N)=O)[C@@H](C)CC)C(=O)NCC(=O)N1CCC[C@H]1C(=O)NCC(=O)N[C@@H](CCCNC(=N)N)C(=O)N[C@@H](C)C(=O)N[C@@H](Cc1ccccc1)C(=O)N[C@@H](Cc1ccc(O)cc1)C(=O)N[C@H](C(=O)N[C@H](C(=O)N[C@@H](CCCCN)C(=O)N[C@@H](CC(N)=O)C(=O)N[C@H](C(=O)N[C@H](C(=O)NCC(=O)N[C@H](C(=O)N[C@H](C(=O)N[C@@H](CS)C(=O)O)[C@@H](C)CC)[C@@H](C)O)[C@@H](C)CC)[C@@H](C)CC)[C@@H](C)O)[C@@H](C)O,x,x,x,0%,x
CCc1ccccc1NC(=O)C1CCCN(c2cnccn2)C1 (centres undefined),-5%,-2,x,x,x
COc1ccccc1NC(=O)CSc1nc2n[nH]c(C)c2c(=N)n1-c1ccccc1Cl,8%,-7,6%,-14%,5.9µM*
COc1ccc(NC(=O)CN(c2ccc(C)cc2)S(=O)(=O)c2c(C)nn(C)c2C)cc1,-12%,-32,-2%,-6%,u
CCOc1ccccc1NC(=S)/C(=C(\[O-])c1ccc2c(c1)OCCO2)[n+]1ccc(CC)cc1,-16%,26,2.3µM*,-28%,x
COc1ccc(-n2c(SCC(=O)Nc3ccccc3)nc3c(c2=O)SCC3)cc1,12%,49,1%,0%,x

# Screening data: PubChem BioAssay, National Center for Advancing Translational Sciences (NCATS)
